# Test results published in the supplement of paper PMC6555819.
# Key:
# Assay in all cases: PBM binding z-score (relative to random genomic background probes); higher = stronger binding; sequences stand for … in GC…GCGATTGACAGCGTAGAATGAAGG
# [1] = tested on: RARb homodimer (NR concentration 270 nM)
# How it was run: (§1)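 Custom Agilent 4×180K protein-binding microarrays carried double-stranded probes, each with a 34-nt variable region. These regions held direct-repeat seeds, single-nucleotide variants, half-site ablations and random human genomic background sequences. Ligand-free nuclear receptor dimers were incubated on the arrays for 1 h, antibodies against each partner (one per run) detected binding, and scanned fluorescence was regression-normalized. Binding z-scores take the random background probes as reference.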
# [2] = tested on: RARg:RXRa (NR concentration 270 nM, RXRa partner concentration 90 nM)
# How it was run: as §1
# [3] = tested on: RARg homodimer (NR concentration 270 nM)
# How it was run: as §1
# [4] = tested on: RXRa DBDmut IVT, anti-RXR (DBD mutation: RXRa K156A/R161A, NR concentration 90 nM)
# How it was run: as §1
# [5] = tested on: RXRa homodimer (NR concentration 180 nM)
# How it was run: as §1
# [6] = tested on: THRa:RXRa (NR concentration 90 nM, RXRa partner concentration 90 nM)
# How it was run: as §1
# [7] = tested on: THRa homodimer (NR concentration 90 nM)
# How it was run: as §1
# [8] = tested on: VDR homodimer (NR concentration 270 nM)
# How it was run: as §1
Sequence,PBM binding z-score [1],PBM binding z-score [2],PBM binding z-score [3],PBM binding z-score [4],PBM binding z-score [5],PBM binding z-score [6],PBM binding z-score [7],PBM binding z-score [8]
CGTCCAAGGTCATAGGAGGTCTGTGAAGACAGAT,3.75,5.85,5.79,3.7,6.11,4.63,2.24,2.81
ATCTCTAGGTAAAGTTCAGTGGAAGATCGATAGA,2.55,2.03,2.47,1.74,1.11,1.3,0.319,2.23
TCTGCTAGGTCAACGATGGTCAGCTCATCTGCTA,3.24,3.91,4.62,1.05,2.41,3.15,0.671,-0.436
TCATATAGGTAAAAAGTGAAAGTCGGTGTGGTAA,0.0434,0.226,-0.0939,2.01,0.563,-0.0757,-0.132,0.435
CCTTACGGGTCACTCCTGGTTATAGCATCGGAGT,2.89,4.05,4,1.26,3.9,2.86,-0.0278,1.19
CGAACTAGGTCAAAACAGGACAGTGAAGGATGAT,2.27,3.48,3.77,1.49,2.25,4.13,0.485,0.573
CGAACGAGGGCATGAGTTGATATCAAATGCCGAT,0.794,1.37,1.81,2.39,0.883,1.14,-0.157,2.28
TCTCGGAGGACAAGAAGGTCAGAGCTTTCCAGAG,3.34,2.76,3.26,0.905,1.69,2.09,0.236,0.789
TCAGACAGGGGAAGGTAACTCAGGTACGCAGTCG,0.725,0.0159,-0.128,1.16,0.547,1.38,1.02,0.491
CCAGCCAGGTGAGAAGGTAACTCAGCCTCGATTA,0.235,0.0253,0.00676,-0.801,0.0434,0.621,0.306,-0.441
AGAACGAGGGCAATGAGCTGATAGCACGGGTGGC,0.707,1.15,1.22,1.19,0.871,0.598,-0.379,0.597
CCTCGGAGGACACAAGGTCAGAGCTGTCCGCTTT,3.68,3.85,3.74,0.757,2.07,3.65,1.57,0.992
TCTAGCAGGCCAGAGTGTCACTCAAGAGGTACGG,0.119,0.145,0.167,-0.194,0.302,-0.304,-1.19,-0.738
TCTAGTTGGCCACGGAGGTCACACACGACGGGTA,3.85,3.98,3.67,0.683,4.31,3.48,2.53,1.99
CCCACTGGGGCAGAAAGGTTACCATACCATCCGG,2.2,1.52,1.63,-1.65,1.6,1.01,-0.221,-0.41
AGAATGAGCTTAAGATCAGGGAAACAGAATACAT,-0.611,-0.159,0.233,-0.641,-0.0967,-0.123,-0.875,-0.392
AGTCAAAGTTCAGGACAAGGTAACGTAAAGCACG,3.29,5.05,5.13,3.14,3.26,4.05,2.59,2.15
CAAACTAGGTCGAGAGGTCAAAGTCCGCTTCCCG,4.73,5.98,5.09,2.17,6.17,3.62,1.8,3.99
CGAACTAGTTCATTGACAGGACAGTGAATAGTAA,0.576,1.79,1.11,3,0.234,0.837,-0.237,2.01

Sequence,PBM binding z-score [1],PBM binding z-score [2],PBM binding z-score [3],PBM binding z-score [4],PBM binding z-score [5],PBM binding z-score [6],PBM binding z-score [7],PBM binding z-score [8]
CCTGCTAGGTCATGGTCAGCCAATCTACAGTATG,3.14,3.98,4.45,1.26,3.04,3.07,1.18,0.0846
CCTATTAGTTGACCATACGGGCAACCGAAGCTCG,1.12,0.753,0.421,0.337,0.116,0.0977,0.187,0.509
CGTCCAAGGTCAAAGGTCTGTGAAGAGATGACGG,4.1,6.32,6.12,4.3,6.84,4.04,2.11,3.09
AGAACGAGGGCACGCTGAGTTGATAGCGGAGTAG,1.17,1.85,2.56,1.97,1.26,1.86,0.248,2.34
TAGCCTAGGTCTGATCGGGCCAGTATACGCTATA,-0.807,-0.244,-0.187,-1.28,-0.358,0.71,-0.845,-0.912
ATACCAAGATGATCGTGAGGTCGTTGATACTAAC,1.17,0.596,0.434,0.473,0.929,2.39,1.81,2.77
CCTCGGAGGACAGAAGGACAGAGCTGTCCGCTTT,0.278,-0.0569,0.674,-0.277,-0.555,0.672,-0.622,-0.357
ATCGAAAGGTCGAGATGAGTATAGAGAAAGGGAA,1.97,3.79,3.54,0.857,3.81,1.93,-0.434,0.309
TCTATGAGTTGATTAGGGCAACCGAAACAGCGGA,0.553,0.54,0.536,1.45,0.681,0.857,-0.131,0.333
CGCCCAAGGTCAAGGTCAGTGAAAGAGACTCGAA,5.33,6.54,7.08,3.25,6.2,4.42,3.53,2.96
GATACAGGGTCAGCTAGAGGCCTGAGTATGGAAA,2.73,4.73,4.64,1.14,4.29,2.49,0.0158,0.311
CCTATTGGGCCAAGGTCATTGATCAGTCAAAGCA,3.15,3.81,3.22,1.62,3.07,3.6,2.3,3.13
TAGCCTAGGTCATCCAGGGGCCAGTATAGAAAGC,3.71,6.41,5.07,0.731,2.94,3.55,0.878,0.913
ATATGTAGGTTATCGGGTGATTCAGTTTGCGCAT,1.27,0.897,0.751,0.935,1.26,1.27,1.49,0.83
ACTAGCAGCCCAAGTTTGGGTCACTCAAACAAAG,1.74,0.618,0.518,-0.56,0.612,2.1,1.15,-0.0283
ATTATTAGTTGACTTAGGGCAACCGATACGACGC,1.41,1.11,1.23,0.507,0.918,1.65,1.03,1.41
TCTTGTAGATCAGCAGGTTAAGCAAGCTGGCCAA,-0.0177,-0.192,-0.525,0.455,0.213,-0.00536,-0.897,-0.751
CGTCCAAGGTCATAGGATGTCAGTGAAGACAGAT,4.04,5.95,6.37,3.93,6.11,4.28,2.46,3.2
CCGAGTAGGTTAGGGGGCATTCAGGCAACGGTGA,2.12,2.21,1.79,1.54,2.03,2.4,1.37,2.8

Sequence,PBM binding z-score [1],PBM binding z-score [2],PBM binding z-score [3],PBM binding z-score [4],PBM binding z-score [5],PBM binding z-score [6],PBM binding z-score [7],PBM binding z-score [8]
GCGACTGGGGCATCGGCAGGTTACCATAACTTAA,1.07,1.17,0.592,-0.207,0.141,1.11,0.42,-0.113
TCTATTAGTTGAAGGGCAACTGACGAGTCCGTTT,1.26,0.617,0.548,1.49,0.829,0.242,-0.0338,1.4
CGTCCAAGGTCAGAGAGGTCAGTGCATGCCGAGT,5.13,6.03,6.95,3.49,5.11,4.21,2.91,6.02
ACTTACTGGTCAACGAGGTTATAGCACGCGTATA,1.88,1.72,1.94,1.16,1.85,2.26,1.22,1.71
GCGACTGGGTCAAAGCAGGTTACCATAAGGTTGG,2.76,3.65,3.32,0.713,3.11,4.65,0.279,0.45
TAGCCTATGTCATTCAGGGGCCAGTATAGAAAGC,0.708,1.65,0.547,-0.121,0.203,0.454,-0.611,-0.479
TAGCCTAGGTCCTGGGCCAGTATACCACGCGAAC,-0.386,-0.497,-0.364,-1.66,-0.311,-0.414,-0.714,-0.78
TCTGCTAAGTCAACGATGGTCAGCTAATCTGCTA,-0.66,-0.413,-0.169,-0.0661,-0.206,-0.52,-1.37,-1.4
CCGAATGGGGCAAGGTTACCATAACGCACAGCCA,1.24,1.05,1.37,0.000118,1.39,1.26,0.404,0.214
TCTTGTAGATCAATCAGGTTAAGAAAGCCTGAGT,0.194,0.0482,-0.074,0.724,0.241,1.02,0.308,0.0655
CAAACTAGGTCACCGGAAGGTCTAAGTCCGCATG,4.28,5.48,5.56,1.58,3.87,3.88,2.22,1.68
CATATAGGGTCAGCTAGGCCAGAGTAGGGACGGC,3.33,4.41,4.49,1.48,4.2,3.37,1.12,1.02
CCTAGTTGGTCAAGGTCAAACACGCTATAGGTAC,4.29,4.69,4.37,2.71,4.76,4.07,3.39,4.52
ATATGTAGGTTAAGGGTCATACAGGTTGGTTCGC,4.12,5.01,3.57,2.4,6.23,3.48,1.48,4.2
CGTCAAAGTTCAACTAAGGTAAAGTAAAGCACGC,3.97,6.03,6.89,3.88,5.08,5.01,1.49,3.59
TCTATAAGTTGATTAGGGCAACCGAAACAGCGGA,0.772,0.61,0.741,1.23,0.5,1.11,0.212,0.543
CCTGCTAGGTAAATGGTCAGCTAAAGCAGCTCGC,-0.0242,-0.351,-0.323,-0.0563,-0.478,-0.113,-0.416,-0.618
AATCAAAGTTCACTAGGTAACGTAAGATTCAGCT,3.41,4.44,4.91,4.32,3.38,2.02,0.0511,3.46
TCTCAGAGGACACGAAGGTCAGAGCTTTCCAGAG,3.88,3.73,4.66,1.38,1.97,2.79,0.738,1.62
